# Measurements from PubChem BioAssay (NCATS).
# Records with an inconclusive call do not appear. Values without a mark were called inactive. Calls of active or inactive are those of the source. Calls come from the whole dose curve; as a rule, active = well fitted inhibition curve with a large enough effect; inconclusive = small, poorly fitted or top-dose-only effect; inactive = no such curve, though single readings can be large or run the other way.
# Test: BET inhibitor-based combinations targeting novel dependencies in MECOM-rearranged (r) AML: SET-2 cell line (AID 2202231); note: nearly all actives have a fitted effect of over 35% in size
# Details: SET-2 AML cells viability, CellTiter-Glo luminescence, 48 h; viability: active compounds read low, series mostly up to about 46 µM
# Excerpt: Ecotropic viral insertion site 1 (EVI1) is located on chromosome 3q26.2 as part of the MECOM (MDS and EVI1 complex) locus. Under normal hematopoiesis, EVI1 is a regulator of hematopoietic stem cell maintenance and self-renewal and EVI1 levels decrease as the cells differentiate. In approximately 5-10% of de novo acute myeloid leukemia (AML) EVI1 is aberrantly expressed, including Chromosomal inv(3)(q21;q26.2) or t(3;3)(q21;q26.2) alterations (MECOM-r) that account for about 50% of AML with EVI1 overexpression 31. AMLs with high levels of EVI1 have a poor prognosis and an overall survival time averaging between 10-14 months. EVI1 overexpression confers resistance in leukemia cells, highlighting the need to develop new targeted therapies for EVI1 overexpressing AMLs.
# Here, we performed an unbiased chemical drug screening by evaluating the single agent activity of a collection of 2,480 oncology-focused, approved and investigational drugs (NCATS Mechanism Interrogation Plates, MIPE v5.0) against a panel of seven AML cell lines. These included four MECOM-r cell-lines (AML-191, AML-194, UCSD-AML1 and HNT-34) and three non-MECOM-r AMLs (MV4-11, OCI-AML3 and SET-2). Exploiting the mechanistic redundancy built in the library, we identified target-level sensitivities in MECOM-r AML cells and relative activity as compared to other AML subtypes.
# A collection of 2480 mechanistically annotated dugs (MIPE v5.0) was used to screen four 3q26.2 rearranged AML cell lines and three non-3q26.2 rearranged AML cell lines. This library purposely exploits redundancy by including multiple inhibitors of key onco-targets, while simultaneously encompassing mechanistic diversity, targeting more than 800 distinct mechanisms of action. Briefly, cells were seeded in 5 uL of growth media using a Multidrop Combi dispenser into 1536 well white polystyrene tissue culture treated plates (Corning) at a density of 500cells/well. For each cell-line, for each of the 2480 drugs in MIPE v5.0 library, an 11-point dose curve was generated via a 1536 pin-tool. Plates were incubated for 48 hr at standard incubator conditions, covered by a stainless steel gasketed lid to prevent evaporation. Cell viability was determined by luminescence based, Cell Titer Glo assay (Promega). In detail, 3 uL of Cell Titer Glo were added to each well and plates were incubated at room temperature for 15 min with a stainless-steel lid in place. Luminescence readings were taken using a Viewlux (PerkinElmer) with a 2 s exposure time per plate. Compound dose-response curves were normalized to DMSO and empty well controls on each plate. Quantitative drug activity data from dose-response curves was determined utilizing area Under the Curve (AUC) and Z-transformed AUC (Z-AUC, a mean-centering transformation applied to each individual cell-line screened).
# Potency is the fitted concentration of half-maximal effect.
SMILES,viability [%],Potency
N#Cc1c(N(CC(=O)O)CC(=O)O)sc(C(=O)O)c1CC(=O)O,117,–
COc1ccc2c(c1)CC[C@@H]1[C@@H]2CC[C@]2(C)[C@@H](NCCCCCCN3C(=O)C=CC3=O)CC[C@@H]12,113,–
Cc1cc(/C=c2/sc3nc4ccccc4n3c2=O)c(C)n1-c1ccccc1,105,–
COc1cc2c(NC3CCN(C)CC3)nc(N3CCCN(C)CC3)nc2cc1OCCCN(C)C,112,–
C=C(c1ccc(C(=O)O)cc1)c1cc2c(cc1C)C(C)(C)CCC2(C)C,115,–
COc1cc([C@@H]2c3cc4c(cc3[C@@H](O[C@@H]3O[C@@H]5CO[C@@H](c6cccs6)O[C@H]5[C@H](O)[C@H]3O)[C@H]3COC(=O)[C@H]23)OCO4)cc(OC)c1O,–,1.18 µM (active)
CCn1c(=O)c(-c2ccc(-c3cncc(C)n3)cc2Cl)cc2cnc(NCCC3CCN(C)CC3)nc21,93.7,–
CN[C@H]1CN(c2ccc3c(=O)c(C(=O)O)cn(-c4nccs4)c3n2)C[C@@H]1OC,–,2.41 µM (active)
COCCOC(=O)N1CCN(S(=O)(=O)c2cc(F)c(Oc3ccc(Cl)cc3)c(F)c2)C(C(=O)NO)C1 (stereo not given),–,10.5 µM (active)
O=C1CC(c2c[nH]c3ccc(F)cc23)C(=O)N1 (stereo not given),111,–
C[C@]12CCC3=C4CCC(=O)C=C4CC[C@H]3[C@@H]1CC[C@@]2(O)CC#N,108,–
CC(C)C(N)C(=O)OCC(CO)OCn1cnc2c(=O)[nH]c(N)nc21 (stereo not given),87,–
COc1ccnc2[nH]cc(C(=O)C(=O)N3CCN(C(=O)c4ccccc4)C[C@H]3C)c12,113,–
C[C@H]1CN(C2COC2)CCN1c1ccc(Nc2cc(-c3ccnc(N4CCn5c(cc6c5CC(C)(C)C6)C4=O)c3CO)cn(C)c2=O)nc1,121,–
NS(=O)(=O)Oc1ccc2c3c(c(=O)oc2c1)CCCCC3,105,–
NCC(=O)Nc1cncc(-c2nn3c(=O)cc(N4CCNCC4)nc3s2)c1,111,–
CC(=O)c1ccc2c(c1)c1cc(C(C)=O)ccc1n2CCNC(C)C,–,1.18 µM (active)
C[C@]1(C(=O)N(CCCC(=O)O)Cc2cccc(Cl)c2)CCN1C(=O)c1csc2ccccc12,108,–
COc1ccc2c(c1OC)C(=O)OC2[C@H]1c2c(cc3c(c2OC)OCO3)CCN1C (stereo not given in full),–,16.6 µM (active)
CC(C)(O)CS(=O)(=O)Nc1ccc2c(c1)CCN(C(=O)COc1cccnc1)C2,108,–

SMILES,viability [%],Potency
COc1ccc2c(c1)C(c1ccc(F)cc1)=C(CN1CCCC1)CO2,95.4,–
O=c1c(-c2ccc(O)cc2)coc2c([C@@H]3O[C@H](CO)[C@@H](O)[C@H](O)[C@H]3O)c(O)ccc12,113,–
CN1C(N)=N[C@](C)(c2cc(NC(=O)c3ccc(F)cn3)ccc2F)CS1(=O)=O,121,–
Cn1cc(/C=C2\C(=O)Nc3cccnc32)c2ccccc21,86.8,–
COc1ccc(Cl)c(Nc2nc3ccccc3nc2NS(=O)(=O)c2cccc(NC(=O)C(C)(C)N)c2)c1,103,–
C=C1C(=O)O[C@@H]2[C@H]3O[C@]3(C)CC/C=C(\C)CC[C@@H]12,–,11.8 µM (active)
CC(=O)O/N=C1\C(=O)N(Cc2cc(Cl)ccc2Cl)c2ccc(Cl)cc21,–,9.34 µM (active)
C=CC(=O)Nc1cc2c(Nc3ccc(F)c(Cl)c3)ncnc2cc1C#CC(C)(C)N1CCN(C)CC1,–,5.9 µM (active)
Cn1ncc(Cl)c1-c1cc(C(=O)N[C@H](CN)Cc2ccc(F)c(F)c2)sc1Cl,–,20.9 µM (active)
COC(C)(C)CCn1nc(Nc2c(C)cccc2C)c2cnc(Nc3ccc(OCCN4CCCC4)c(F)c3)nc21,–,18.6 µM (active)
CC(C)(O)CNc1ncc(-c2ccnc(Nc3ccncc3)n2)c(CC2CC2)n1,–,18.6 µM (active)
CCS(=O)(=O)Nc1ccc2[nH]c(O)c(C(=Nc3ccc(CN4CCCCC4)cc3)c3ccccc3)c2c1,–,2.63 µM (active)
C[C@@H]1COCCN1c1cc(C2(S(C)(=N)=O)CC2)nc(-c2ccnc3[nH]ccc23)n1 (stereo not given in full),–,2.63 µM (active)
COc1cc(OC)cc(N2CCN(C(=O)Nc3nc4cc(F)ccc4nc3OC)CC2)c1,–,1.32 µM (active)
CC(=O)O/N=C1/C(c2c(O)[nH]c3cc(Br)ccc23)=Nc2ccccc21,–,14.8 µM (active)
Cn1cc(C2=C(c3cn(C)c4cc([N+](=O)[O-])ccc34)C(=O)NC2=O)c2ccccc21,–,2.35 µM (active)
Cc1ccc(C(=O)Nc2ccc(CN3CCN(C)CC3)c(C(F)(F)F)c2)cc1C#Cc1cnc2[nH]ncc2c1,–,4.17 µM (active)
CCC(=O)Nc1cccc(Oc2nc(Nc3ccc(N4CCN(C)CC4)cc3OC)ncc2Cl)c1,–,20.9 µM (active)
COc1ccc(S(=O)(=O)NCc2ccc(C(=O)NCCc3ccc(Cl)cn3)cc2)cc1,98,–
Nc1nccn2c(C3CCC(C(=O)O)CC3)nc(-c3cc4cccc(Cl)c4[nH]3)c12 (stereo not given),–,7.42 µM (active)
